Test systems include HCT-15 colon; HT29 colon; SNB-75 CNS; SNB-19 CNS; U251 CNS; PC-3 prostate; LOX IMVI melanoma; UACC-62 melanoma; SK-MEL-28 melanoma.
Assay in all cases: NCI-60 one-dose screen, 48 h (100 = growth as untreated, 0 = no growth, -100 = all killed)
Common to all, as to settings: 10 µM unless noted

The panel holds about 83,000 compounds, 20% with a hit somewhere; the sample as a whole holds those more often.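 96-well plates, one dose, 48 hours. Percent growth reported; active if below 10.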 Unmarked numbers belong to inactive results. The source made the active and inactive calls.

For `CCCCC[C@H]1C/C=C2/C(=O)C=C[C@@H]2C/C=C\CCCC(=O)O1`, the growth with HCT-15 colon was -18.8% (active); with HT29 colon it was -69.1% (active); with SNB-75 CNS, -33.6% (active); with SNB-19 CNS, 1.16% (active); with U251 CNS, -78.2% (active); in the assay on PC-3 prostate, -38.4% (active). In addition, in the assay with LOX IMVI melanoma, the growth was -79.1% (active).

As to `Cc1nc(Nc2ccc(F)c(Cl)c2)sc1C(=O)O`, the growth was 11.3% in the assay with HCT-15 colon; 3.5% (active) in the assay with HT29 colon; -13.4% (active) with SNB-75 CNS; 26.2% in the assay with SNB-19 CNS; 8.16% (active) with U251 CNS; 7.92% (active) with PC-3 prostate. The growth in the assay with LOX IMVI melanoma is 2.1% (active).

For `COc1ccc2c(c1)C(=O)/C(=C/c1cccnc1)CC2`, the growth in the assay on HCT-15 colon is 92.8%; with HT29 colon it was 92.5%; in the assay with SNB-75 CNS, 91.6%; in the assay with SNB-19 CNS it was 88.7%; with U251 CNS, 86.7%; with PC-3 prostate it was 101%. For the same compound, the growth in the assay on LOX IMVI melanoma was 88.5%.

Turning to `NC(=NC1C2CC3CC(C2)CC1C3)Nc1ccc(I)cc1` (stereo not given), the growth in the assay on HCT-15 colon was 43.9%; with HT29 colon it was 9.6% (active); with SNB-75 CNS, 57.1%; in the assay on SNB-19 CNS it was 27.5%; in the assay on U251 CNS, 50.4%; in the assay on PC-3 prostate, 36.9%. The growth in the assay with LOX IMVI melanoma is 61.9%.

Take `CC(=O)c1cc(C(=O)c2ccc3c(c2)Sc2ccccc2N3)n2ccccc12`: the growth in the assay on HCT-15 colon was 17.9%; in the assay with HT29 colon it was -13.1% (active); with SNB-75 CNS it was 13.1%; in the assay with SNB-19 CNS, 30.9%; in the assay on U251 CNS, 9.6% (active); with PC-3 prostate it was 22.2%. In addition, the growth with LOX IMVI melanoma is 20.8%.

With `CCOc1ccc(-n2nc(C(=O)Nc3ccccc3)nc2-c2cc(OC)c(OC)c(OC)c2)cc1`, the growth is 35.4% in the assay on HCT-15 colon; 13% in the assay on HT29 colon; 35.1% in the assay on SNB-75 CNS; 55.8% in the assay on SNB-19 CNS; 36.1% in the assay with U251 CNS; 44.9% in the assay on PC-3 prostate. For the same compound, the growth in the assay with LOX IMVI melanoma is 55.8%.

With `CC(=O)O[C@H]1C(=O)[C@@]2(C)[C@H]([C@H](OC(=O)c3ccccc3)[C@]3(O)C[C@H](OC(=O)[C@H](OC(=O)CCC(=O)OC4CCC(S/N=C(N)/N=C(\N)N(C)C)CC4)[C@@H](NC(=O)c4ccccc4)c4ccccc4)C(C)=C1C3(C)C)[C@]1(OC(C)=O)CO[C@@H]1C[C@@H]2O` (stereo not given in full), the growth was 25.3% with HCT-15 colon; 5% (active) in the assay on HT29 colon; -22.3% (active) in the assay on SNB-75 CNS; 29.8% in the assay with SNB-19 CNS; 17.1% in the assay on U251 CNS; 28.4% with PC-3 prostate. Also, the growth with LOX IMVI melanoma is 42.9%.

For the compound `COc1ccc(-c2nnc(SCC(=O)c3ccc(Cl)cc3)o2)cc1`, the growth in the assay with HCT-15 colon is 104%; in the assay on HT29 colon, 96%; with SNB-75 CNS, 88.8%; with SNB-19 CNS, 101%; in the assay on U251 CNS, 99.8%; in the assay on PC-3 prostate it was 101%. Moreover, the growth with LOX IMVI melanoma was 97.1%.

As for `C=C1C(=O)O[C@H]2[C@H]1CC/C(C=Nc1ccc(C(F)(F)F)cc1N)=C\CC[C@@]1(C)O[C@@H]21`, the growth in the assay on HCT-15 colon was 2.23% (active); with HT29 colon, 1.96% (active); in the assay with SNB-75 CNS, 41.1%; in the assay on SNB-19 CNS, 44%; in the assay on U251 CNS, 14.6%; in the assay with PC-3 prostate, 14.2%. Besides, the growth in the assay on LOX IMVI melanoma was -48.9% (active).

As to `CN1CCN(CCCOc2cccc3nc(Nc4ccc(Cl)c(F)c4)ccc23)CC1`, the growth with HCT-15 colon was -48.3% (active); with HT29 colon it was -59.7% (active); in the assay on SNB-75 CNS, 48.2%; in the assay on SNB-19 CNS, 42.3%; in the assay with U251 CNS, 26.1%; in the assay on PC-3 prostate, 39%. Further, the growth in the assay with UACC-62 melanoma is -55.5% (active); in the assay on SK-MEL-28 melanoma it was 18.1%.

For `COc1cc(-c2nc(C(=O)NCC(=O)NO)nn2-c2ccc(Cl)cc2)cc(OC)c1OC`, the growth with HCT-15 colon is 101%; in the assay on HT29 colon, 96.4%; in the assay on SNB-75 CNS it was 87.7%; with SNB-19 CNS it was 100%; in the assay on U251 CNS, 96.1%; in the assay on PC-3 prostate, 87.9%. Also, the growth in the assay with LOX IMVI melanoma is 95.9%.

As for `COc1ccc(CN2c3ccccc3Sc3ccccc32)cc1O`, the growth was 33.1% in the assay on HCT-15 colon; 8.73% (active) in the assay on HT29 colon; 26.6% with SNB-75 CNS; 33% in the assay with SNB-19 CNS; 18.5% in the assay on U251 CNS; 26.1% in the assay with PC-3 prostate. Besides, the growth with LOX IMVI melanoma was 43.1%.

Take `NC(=NCCCC1(c2ccccc2)CCCC1)Nc1ccc(Cl)cc1`: the growth with HCT-15 colon was 28.9%; with HT29 colon it was -15.4% (active); with SNB-75 CNS, 41.1%; with SNB-19 CNS, 55.9%; with U251 CNS, -26.6% (active); in the assay with PC-3 prostate, 43.3%. In addition, the growth with LOX IMVI melanoma is -50% (active).

Take `CC(C)(CCCN=C(N)Nc1ccc(Cl)cc1)c1ccc(F)cc1`: the growth in the assay with HCT-15 colon was 67.1%; in the assay on HT29 colon it was 12.7%; in the assay on SNB-75 CNS, 60.7%; with SNB-19 CNS, 67.4%; with U251 CNS, 65.5%; with PC-3 prostate it was 52.9%. The growth in the assay with LOX IMVI melanoma is 57.8%.

Turning to `CCOc1ccc(-n2nc(C(=O)Nc3cc(OC)c(OC)c(OC)c3)nc2-c2cc(OC)c(OC)c(OC)c2)cc1`, the growth with HCT-15 colon is 82.1%; with HT29 colon, 84.6%; in the assay with SNB-75 CNS, 65.6%; in the assay on SNB-19 CNS, 82.1%; in the assay on U251 CNS, 85.1%; with PC-3 prostate it was 70.2%. For the same compound, in the assay on LOX IMVI melanoma, the growth was 89%.

As for `CC/C=C\C[C@H]1C/C=C2/C(=O)C=C[C@H]2C/C=C\CCCC(=O)O1`, the growth with HCT-15 colon was 29.8%; in the assay on HT29 colon, 6.12% (active); in the assay with SNB-75 CNS, 38.6%; in the assay with SNB-19 CNS, 40.3%; in the assay with U251 CNS, 10.4%; with PC-3 prostate, 36%. Also, the growth in the assay with LOX IMVI melanoma was 6.07% (active).

Regarding `CCOC(=O)c1sc(Nc2ccc(Cl)cc2)nc1C`, the growth in the assay on HCT-15 colon is 13.1%; with HT29 colon, 4.65% (active); in the assay on SNB-75 CNS it was -11.2% (active); with SNB-19 CNS, 37%; in the assay with U251 CNS, 13.5%; in the assay with PC-3 prostate, 14.2%. Further, the growth with LOX IMVI melanoma was 9.91% (active).

Values taken from PubChem BioAssay (NCI).
